In all, about 5,500 compounds went through this assay and about 2,000 (36%) were called active. About 18% were inconclusive and are not listed. Rule as the data show it: active = normalized growth mostly below about 0.91 (no sharp cut-off); inconclusive = no clear call, values can overlap the other calls; inactive = mostly above about 0.92. The list shows a part of the results.
Experiment: chemical genetic growth profiling, strain panel (AID 1159580);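 also: tested at 20 µM; growth read once vehicle control cultures reached saturation at 30 °C; 1 = growth at the plate median or of vehicle wells; lower values mean less growth of the strain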
Details: growth OD

Measured: normalized growth

C[C@]12C=CC(=O)C=C1CCC1C3C[C@@H](O)[C@](O)(C(=O)CO)[C@@]3(C)C[C@H](O)[C@@]12F (some centres undefined)
inactive: S. cerevisiae deletion strains, locus YJR066W, strain TOR1, hits give low values 0.952 | S. cerevisiae deletion strains, locus YJR075W, strain HOC1, hits give low values 1.01 | S. cerevisiae deletion strains, locus YKL009W, strain mrt4, hits give low values 0.983 | S. cerevisiae deletion strains, locus YKL068W, hits give low values 0.992 | S. cerevisiae deletion strains, locus YKL085W, strain MDH1 (second series), hits give low values 0.983 | S. cerevisiae deletion strains, locus YKL085W, strain MDH1, hits give low values 0.983 | S. cerevisiae deletion strains, locus YKL160W, strain elf1, hits give low values 0.957 | S. cerevisiae deletion strains, locus YKL190W, strain CNB1, hits give low values 1 | S. cerevisiae deletion strains, locus YKR001C, strain vps1, hits give low values 0.944 | S. cerevisiae deletion strains, locus YKR026C, strain gcn3, hits give low values 0.985 | S. cerevisiae deletion strains, locus YKR091W, strain srl3, hits give low values 0.985 | S. cerevisiae deletion strains, locus YLL001W, strain dnm1, hits give low values 1.01 | S. cerevisiae deletion strains, locus YLL026W, hits give low values 0.964 | S. cerevisiae deletion strains, locus YLL041C, strain sdh2, hits give low values 0.985 | S. cerevisiae deletion strains, locus YLR027C, strain aat2, hits give low values 0.998 | S. cerevisiae deletion strains, locus YLR039C, strain RIC1, hits give low values 1.01 | S. cerevisiae deletion strains, locus YLR058C, strain SHM2, hits give low values 1.01 | S. cerevisiae deletion strains, locus YLR102C, strain apc9, hits give low values 0.981 | S. cerevisiae deletion strains, locus YLR113W, strain HOG1, hits give low values 1.01 | S. cerevisiae deletion strains, locus YLR221C, strain rsa3, hits give low values 1.01 | S. cerevisiae deletion strains, locus YLR258W, strain gsy2, hits give low values 0.983 | S. cerevisiae deletion strains, locus YLR262C, strain YPT6 (second series), hits give low values 0.996 | S. cerevisiae deletion strains, locus YLR262C, strain YPT6, hits give low values 1.02 | S. cerevisiae deletion strains, locus YLR268W, strain sec22, hits give low values 0.953 | S. cerevisiae deletion strains, locus YLR320W, strain mms22, hits give low values 0.98 | S. cerevisiae deletion strains, locus YLR330W, strain CHS5, hits give low values 1.01 | S. cerevisiae deletion strains, locus YLR342W, strain FKS1 (second series), hits give low values 1 | S. cerevisiae deletion strains, locus YLR342W, strain FKS1, hits give low values 0.982 | S. cerevisiae deletion strains, locus YLR357W, strain rsc2, hits give low values 0.941 | S. cerevisiae deletion strains, locus YLR370C, strain arc18, hits give low values 0.991 | S. cerevisiae deletion strains, locus YLR371W, strain rom2, hits give low values 0.987 | S. cerevisiae deletion strains, locus YLR384C, strain iki3, hits give low values 0.993 | S. cerevisiae deletion strains, locus YLR418C, strain cdc73, hits give low values 0.968 | S. cerevisiae deletion strains, locus YML016C, strain PPZ1, hits give low values 1.01 | S. cerevisiae deletion strains, locus YML032C, strain rad52, hits give low values 0.974 | S. cerevisiae deletion strains, locus YML120C, strain ndi1, hits give low values 0.99 | S. cerevisiae deletion strains, locus YML124C, strain tub3, hits give low values 0.981 | S. cerevisiae deletion strains, locus YMR058W, strain fet3, hits give low values 1.04 | S. cerevisiae deletion strains, locus YMR078C, strain ctf18, hits give low values 0.989 | S. cerevisiae deletion strains, locus YMR125W, strain sto1, hits give low values 0.942 | S. cerevisiae deletion strains, locus YMR129W, hits give low values 0.988 | S. cerevisiae deletion strains, locus YMR205C, strain PFK2, hits give low values 0.958 | S. cerevisiae deletion strains, locus YMR223W, strain ubp8, hits give low values 0.991 | S. cerevisiae deletion strains, locus YMR231W, strain pep5, hits give low values 0.989 | S. cerevisiae deletion strains, locus YMR263W, strain SAP30, hits give low values 1.01 | S. cerevisiae deletion strains, locus YMR307W, strain GAS1, hits give low values 0.991 | S. cerevisiae deletion strains, locus YNL067W, strain RPL9B, hits give low values 1.01 | S. cerevisiae deletion strains, locus YNL071W, strain lat1, hits give low values 0.983 | S. cerevisiae deletion strains, locus YNL183C, strain NPR1, hits give low values 0.961 | S. cerevisiae deletion strains, locus YNL209W, strain ssb2, hits give low values 0.978 | S. cerevisiae deletion strains, locus YNL233W, strain BNI4, hits give low values 1.01 | S. cerevisiae deletion strains, locus YNL248C, strain rpa49, hits give low values 0.925 | S. cerevisiae deletion strains, locus YNL250W, strain rad50, hits give low values 0.985 | S. cerevisiae deletion strains, locus YNL271C, strain bni1, hits give low values 0.971 | S. cerevisiae deletion strains, locus YNL298W, strain CLA4, hits give low values 0.98 | S. cerevisiae deletion strains, locus YNL307C, strain MCK1, hits give low values 0.975 | S. cerevisiae deletion strains, locus YNL322C, strain KRE1 (second series), hits give low values 0.944 | S. cerevisiae deletion strains, locus YNR049C, strain mso1, hits give low values 0.985 | S. cerevisiae deletion strains, locus YNR052C, strain pop2, hits give low values 0.988 | S. cerevisiae deletion strains, locus YOL006C, strain TOP1, hits give low values 1.06 | S. cerevisiae deletion strains, locus YOL012C, strain htz1 1.1 | S. cerevisiae deletion strains, locus YOL147C, strain pex11, hits give low values 0.975 | S. cerevisiae deletion strains, locus YOR001W, strain rrp6, hits give low values 1.02 | S. cerevisiae deletion strains, locus YOR061W, strain CKA2, hits give low values 1.01 | S. cerevisiae deletion strains, locus YOR069W, strain VPS5, hits give low values 1.01 | S. cerevisiae deletion strains, locus YOR070C, strain gyp1, hits give low values 0.979 | S. cerevisiae deletion strains, locus YOR080W, strain dia2, hits give low values 0.987 | S. cerevisiae deletion strains, locus YOR083W, strain WHI5, hits give low values 0.901 | S. cerevisiae deletion strains, locus YOR106W, strain vam3, hits give low values 0.924 | S. cerevisiae deletion strains, locus YOR136W, strain idh2, hits give low values 0.986 | S. cerevisiae deletion strains, locus YOR144C, strain elg1, hits give low values 0.985 | S. cerevisiae deletion strains, locus YOR184W, strain ser1, hits give low values 0.974 | S. cerevisiae deletion strains, locus YOR231W, strain MKK1, hits give low values 0.983 | S. cerevisiae deletion strains, locus YOR265W, strain rbl2, hits give low values 0.969 | S. cerevisiae deletion strains, locus YOR270C, strain vph1, hits give low values 0.988 | S. cerevisiae deletion strains, locus YOR290C, strain snf2, hits give low values 0.962 | S. cerevisiae deletion strains, locus YOR316C, strain cot1, hits give low values 0.991 | S. cerevisiae deletion strains, locus YPL051W, strain arl3, hits give low values 0.967 | S. cerevisiae deletion strains, locus YPL078C, strain atp4, hits give low values 0.961 | S. cerevisiae deletion strains, locus YPL106C, strain sse1, hits give low values 0.976 | S. cerevisiae deletion strains, locus YPL240C, strain hsp82, hits give low values 0.986 | S. cerevisiae deletion strains, locus YPL241C, strain CIN2, hits give low values 1.01 | S. cerevisiae deletion strains, locus YPL256C, strain CLN2, hits give low values 0.973 | S. cerevisiae deletion strains, locus YPR119W, strain clb2, hits give low values 0.99 | S. cerevisiae deletion strains, locus YPR141C, strain kar3, hits give low values 0.993 | S. cerevisiae deletion strains, locus YPR163C, strain tif3, hits give low values 0.973 | S. cerevisiae deletion strains, locus YPR167C, strain met16, hits give low values 0.979 | S. cerevisiae deletion strains, strain wtn01, hits give low values 0.969 | S. cerevisiae strains, strain wild type, hits give low values 1.01

From PubChem BioAssay AID1159580 (chemical genetic matrix, 2015)
